Most compounds without a hit are left out; they make up all but 7.1% or so of the library.
PINK1 expr mod – changes PINK1 expression | PINK1 immunofluorescence, high-content cytometry, 24 h | Potency, µM (doses to about 76.6 µM), hits mostly activators | 410,000 compounds, 0.2% hits | AID 624263; active = well fitted activation curve with a large enough effect; inconclusive = small, poorly fitted or top-dose-only effect; cell line not stated here; also: nearly all actives have a fitted effect of over 65% in size
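Compound titrations (5 concentrations, 24 h) on a stable cell line; DMSO and CCCP controls. Endpoint: fixed-cell PINK1 immunofluorescence with mitochondrial, cell and nuclear markers, scanned by microplate cytometer.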
SW480 rerep – inducers of DNA re-replication in SW480 colon cancer cells. 340,000 compounds, 1.8% hits. Potency, µM (titrated, usually from 46.1 µM), usual class: activators. SW480 DNA re-replication, Hoechst DNA content imaging, 48 h; also: nearly all actives have a fitted effect of over 55% in size
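SW480 cells exposed to compounds for 48 hr at 37 C, 5% CO2, then Hoechst-stained 40 min. Nuclear DNA content imaged by fluorescence scanning (405 nm excitation, 500-530 nm emission); re-replication scored as increased high-intensity nuclei.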
ATXN2 expr inh – reduces ATXN2 reporter expression in HEK-293 cells; HEK-293 ATXN2-luciferase reporter, luminescence, 24 h; Potency, µM (series often up to 57 µM), actives largely listed as inhibitors; 360,000 compounds, 0.72% hits; AID 1745845; also: nearly all actives have a fitted effect of over 55% in size
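qHTS (up to 57 uM final) was run with 24 h compound exposure of reporter cells at 37 °C. Each well was multiplexed: SteadyGlo luminescence measured ATXN2-luciferase expression after a fluorogenic Gly-Phe-AFC viability readout (25 uM final).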
ATXN viability – reduces viability in counter-screen for ATXN expression inhibitors; 400,000 compounds, 0.49% hits; Potency, µM (highest dose often 56.7 µM), usual class: cytotoxic; S2 cells (HEK-293 line with an ATXN2-luciferase reporter) viability, CellTiter-Fluor protease fluorescence, 24 h; AID 651635; also: nearly all actives have a fitted effect of over 40% in size
MCF10A rereplic – inducers of DNA re-replication in MCF 10A breast cells; 350,000 compounds, 2.9% hits; Potency, µM (series often up to 46.1 µM), usual class: activators; MCF 10A DNA re-replication, Hoechst nuclear intensity, 48 h; AID 624296; also: nearly all actives have a fitted effect of over 50% in size
IL-1B inflam inh – inflammasome signaling inhibition, IL-1 beta readout | THP-1 LPS/ATP IL-1B secretion, AlphaLISA, 16 h; hits give low values | activity change, % at 57.5 µM | 360,000 compounds, 4.7% hits; in the data active = activity change below about -50%; inconclusive = mostly about -30% to -49%
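THP-1 cells pretreated 1 hr with compounds (up to 57.5 uM final), then stimulated with LPS (250 ng/mL final) plus ATP (1.25 mM final); secreted IL-1B measured by AlphaLISA after 16 hr, decreased signal indicating inhibition.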
Of the large screens only hits and unclear results are named; the others gave an inactive call. Unless noted, calls follow the shape of the dose curve; as a rule, active = well fitted curve in the direction sought with a large enough effect; inconclusive = small, poorly fitted or top-dose-only effect, or another doubt; inactive = no such curve, though single readings can be large; an effect the other way counts as inactive or inconclusive.

O=C1N/C(=N\N=C\c2cccs2)SC1Cc1cccc(Cl)c1 (centres undefined)	SW480 rerep inconclusive, ATXN viability inconclusive, MCF10A rereplic 2.9µM
CCN(CC)CCOC(=O)c1c(C)oc2ccc(OC)cc12	IL-1B inflam inh -86 (no result: PINK1 expr mod)
O=C(/C=C/c1cccs1)N1CCN(c2ccc(O)cc2)CC1	SW480 rerep inconclusive, MCF10A rereplic 16µM
Cc1ccc(-n2cnc3cc(C(=O)NCc4ccc(F)cc4)ccc32)c(C)c1	ATXN viability inconclusive (no result: SW480 rerep, MCF10A rereplic, IL-1B inflam inh)
CN(C)c1ccc(N=C/C=C2\N(C)c3ccccc3C2(C)C)cc1	PINK1 expr mod inconclusive, ATXN viability inconclusive, MCF10A rereplic inconclusive, IL-1B inflam inh -89
N/C(=N\OC(=O)c1ccccc1Cl)c1ccc(Cl)cc1	none
N=c1n(CC(=O)c2ccc([N+](=O)[O-])cc2)c2ccccc2n1Cc1ccccc1	PINK1 expr mod inconclusive, SW480 rerep inconclusive, ATXN2 expr inh inconclusive, ATXN viability inconclusive, MCF10A rereplic inconclusive, IL-1B inflam inh -105.7
C1=CN2CC=Cc3cc(/C=C/c4ccnc5ccccc45)cc(c32)C1	none (no result: SW480 rerep, ATXN2 expr inh, ATXN viability, MCF10A rereplic, IL-1B inflam inh)
Cc1cccc(C)c1Nc1sc(C(=O)c2ccccc2)c(N)c1C(=O)Nc1ccc(F)cc1	PINK1 expr mod 44.7µM, ATXN2 expr inh inconclusive (no result: SW480 rerep, ATXN viability, MCF10A rereplic, IL-1B inflam inh)
CC(N=Cc1cccc(O)c1O)c1ccccc1 (centres undefined)	SW480 rerep 8.2µM, MCF10A rereplic inconclusive
COCCN1C=C(C(=O)OC)C(c2cc3c(cc2Br)OCO3)C(C(=O)OC)=C1	PINK1 expr mod 4µM
N#CCSc1nc2ccccc2c(=O)n1CC1CCCC1	none (no result: ATXN2 expr inh)
Cc1ccc(NC2=C(Cl)C(=O)OC2OC(=O)c2ccc(C)cc2)cc1 (centres undefined)	MCF10A rereplic inconclusive, IL-1B inflam inh -101.5
N=c1n(CC(=O)c2ccc([N+](=O)[O-])cc2)c2ccccc2n1Cc1ccc(Cl)cc1	ATXN viability inconclusive
Fc1ccc(-c2nc(-c3cccs3)[nH]c2-c2ccc(F)cc2)cc1	PINK1 expr mod inconclusive, ATXN viability inconclusive, MCF10A rereplic inconclusive, IL-1B inflam inh -63
Cc1ccc(O)c(C2=NCCNC(C(F)(F)F)=C2)c1	none
Cc1cc(=O)[nH]c2c1c(C)nn2C1CCCC1	none
O=C(Oc1ccc(-c2nnco2)cc1)N(c1ccccc1)c1ccccc1	IL-1B inflam inh -79
O=C(Cn1cc(SCc2ccccc2F)c2ccccc21)N1CCCCCC1	none (no result: SW480 rerep, ATXN2 expr inh, ATXN viability, MCF10A rereplic, IL-1B inflam inh)
Cn1cnnc1SCCOc1ccc(Cl)cc1	IL-1B inflam inh -80
CC1CC(C)CN(S(=O)(=O)c2ccc(C(=O)N3CCN(c4ccccc4)CC3)cc2)C1 (centres undefined)	ATXN2 expr inh inconclusive, IL-1B inflam inh -65.7 (no result: PINK1 expr mod)
COCCCn1c(=N)c(C(=O)NCc2ccco2)cc2c(=O)n3ccccc3nc21	none (no result: SW480 rerep, ATXN viability, MCF10A rereplic, IL-1B inflam inh)
Cn1nc(-c2ccccc2)cc1NC(=O)Nc1ccc(C(C)(C)C)cc1	PINK1 expr mod inconclusive, IL-1B inflam inh -54.4 (no result: ATXN2 expr inh)
Cc1nc(CC(=O)Nc2ccc(C(N)=O)cc2)cs1	none (no result: SW480 rerep, ATXN2 expr inh, ATXN viability, MCF10A rereplic, IL-1B inflam inh)
Cc1nc(N2CCN(Cc3ccc4c(c3)OCO4)CC2)c2oc3ccccc3c2n1	SW480 rerep inconclusive, ATXN2 expr inh inconclusive, MCF10A rereplic 12µM, IL-1B inflam inh inconclusive
COc1cccc(C(=O)C2CCCN(C/C=C/c3ccccc3OC)C2)c1 (centres undefined)	MCF10A rereplic inconclusive
CN(C)CCN=Cc1c(O)n(Cc2ccc3c(c2)OCO3)c(=O)c2ccccc12	IL-1B inflam inh -53 (no result: ATXN viability)
Nc1ccc2ccc(O)cc2c1	SW480 rerep 18.4µM, ATXN viability inconclusive, MCF10A rereplic 7.31µM
CCCCCc1cc(=O)oc2c(C(CCN3CCCC(C)C3)c3cc(OC)c(OC)c(OC)c3)c(OC)cc(OC)c12 (centres undefined)	ATXN2 expr inh inconclusive, ATXN viability 32µM, IL-1B inflam inh -60
CCSc1ncc(Cl)c(C(=O)N(Cc2ccccc2)c2ccc(OC)cc2)n1	none (no result: SW480 rerep, ATXN2 expr inh, ATXN viability, MCF10A rereplic, IL-1B inflam inh)

Source: PubChem BioAssay (National Center for Advancing Translational Sciences (NCATS))
